Records with an inconclusive call do not appear. Active and inactive are the calls of the source. Unless noted, calls follow the shape of the dose curve; as a rule, active = well fitted curve in the direction sought with a large enough effect in the repeat runs; inconclusive = weak or mixed curves; inactive = flat fitted curve, though single readings scatter.
Assays:
[1] = qHTS assay to test for compound auto fluorescence at 535 nm (green) in HEK293 cells (AID 720680)
[2] = qHTS assay to test for compound auto fluorescence at 460 nm (blue) in HEK293 cell free culture (AID 720681)
In short: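 Blue fluorescence (Ex 405/Em 460 nm, triamterene-equivalent) was read immediately after pin transfer of compound or DMSO into medium (DMEM, 10% FBS) without cells.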

[3] = qHTS assay to test for compound auto fluorescence at 535 nm (green) in HEK293 cell free culture (AID 720682)
In short: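 Each library compound, or DMSO control, is added by pintool to medium alone, comprising DMEM and 10% FBS. Emission at 535 nm following 485 nm excitation is quantified against fluorescein.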

[4] = qHTS assay to test for compound auto fluorescence at 590 nm (red) in HEK293 cell free culture (AID 720683)
In short: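 Red-channel autofluorescence of compounds in culture medium (DMEM, 10% FBS), no cells, measured at 540/590 nm. Rose Bengal sodium is the reference fluorophore for equivalence.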

[5] = qHTS assay to test for compound auto fluorescence at 590 nm (red) in HepG2 cell free culture (AID 720684)
In short: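 Cell-free; medium MEM + 10% FBS; compound or DMSO added by pintool; read Ex 540/Em 590 nm; Rose Bengal sodium as red reference fluorophore.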

[6] = qHTS assay to test for compound auto fluorescence at 460 nm (blue) in HepG2 cell free culture (AID 720685)
In short: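 Cell-free plates of MEM plus 10% FBS received 23 nL compound or DMSO vehicle; blue-channel (405/460 nm) intensity scored against triamterene as reference fluorophore.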

[7] = qHTS assay to test for compound auto fluorescence at 535 nm (green) in HepG2 cell free culture (AID 720686)
[8] = qHTS assay to test for compound auto fluorescence at 460 nm (blue) in HepG2 cells (AID 720687)
In short: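 Blue-channel autofluorescence (Ex/Em 405/460 nm, triamterene-equivalent) was measured after 1 hr compound exposure at 37 C, 5% CO2. Cells were HepG2, plated overnight at 37 C in MEM plus 10% FBS.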

[9] = biological target: Glucocorticoid receptor (Homo sapiens) (UniProt P04150); test: qHTS assay to identify small molecule agonists of the glucocorticoid receptor (GR) signaling pathway (AID 720691; active = well fitted activation curve with a large enough effect in the signal ratio in the repeat runs, not every such curve was filed as active; the % refers to the signal ratio); conditions: GR-bla HeLa, beta-lactamase reporter ratio, 18 h; activation: at 62.4 µM (top of the series)
Sequence of Glucocorticoid receptor (Homo sapiens) (P04150 whole entry, looked up): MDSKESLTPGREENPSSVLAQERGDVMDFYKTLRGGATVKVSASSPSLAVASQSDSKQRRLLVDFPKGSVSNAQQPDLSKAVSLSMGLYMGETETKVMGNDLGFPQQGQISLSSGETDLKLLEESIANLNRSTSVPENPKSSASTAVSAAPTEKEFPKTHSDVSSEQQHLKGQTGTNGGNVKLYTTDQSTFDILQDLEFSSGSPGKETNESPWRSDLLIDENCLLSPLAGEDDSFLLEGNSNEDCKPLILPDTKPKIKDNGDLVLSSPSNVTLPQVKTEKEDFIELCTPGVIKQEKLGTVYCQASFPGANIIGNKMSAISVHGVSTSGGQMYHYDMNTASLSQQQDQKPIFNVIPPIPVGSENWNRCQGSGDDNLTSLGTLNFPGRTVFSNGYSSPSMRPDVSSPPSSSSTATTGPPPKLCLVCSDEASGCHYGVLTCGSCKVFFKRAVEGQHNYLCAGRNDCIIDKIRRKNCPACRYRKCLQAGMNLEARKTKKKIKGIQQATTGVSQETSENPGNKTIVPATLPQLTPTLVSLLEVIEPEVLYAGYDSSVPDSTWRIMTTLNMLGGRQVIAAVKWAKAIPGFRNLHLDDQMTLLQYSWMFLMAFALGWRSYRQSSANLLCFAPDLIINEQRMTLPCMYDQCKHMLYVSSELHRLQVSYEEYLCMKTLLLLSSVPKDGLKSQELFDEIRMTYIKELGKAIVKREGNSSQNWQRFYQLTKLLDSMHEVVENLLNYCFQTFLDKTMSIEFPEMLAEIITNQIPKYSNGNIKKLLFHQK
In short: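 HeLa GR-bla reporter line; cells pre-incubated 4 h, compound in DMSO 18 h at 37 C; LiveBLAzer B/G FRET substrate 2 h RT; fluorescence intensity read-out.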

[10] = biological target: Glucocorticoid receptor (Homo sapiens) (UniProt P04150); test: qHTS assay to identify small molecule antagonists of the glucocorticoid receptor (GR) signaling pathway (AID 720692; active = well fitted inhibition curve with a large enough effect in the signal ratio in the repeat runs, not every such curve was filed as active; the % refers to the signal ratio)
In short: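 Read-out: beta-lactamase FRET substrate fluorescence, 2 h at room temperature, in HeLa cells stably carrying a GRE-driven bla reporter. Compounds were co-incubated with 5 nM dexamethasone agonist (final) for 18 h at 37 C.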

Measured: Potency

CC(=O)Nc1c(I)c(C(=O)N[C@H]2C(O)O[C@H](CO)[C@@H](O)[C@@H]2O)c(I)c(N(C)C(C)=O)c1I (stereo partly specified)
not listed: [10]
inactive: all other assays above

CCC(C)(C)OC(=O)N[C@@H](Cc1c[nH]c2ccccc12)C(=O)N[C@@H](CCSC)C(=O)N[C@@H](CC(=O)O)C(=O)N[C@@H](Cc1ccccc1)C(N)=O
inactive: all assays above

CN1c2c(nc(N)[nH]c2=O)NCC1CNc1ccc(C(=O)NC(CCC(=O)O)C(=O)O)cc1 (stereo unspecified)
inactive: all assays above

NC(=O)C[C@@H](N)C(=O)O
inactive: all assays above

CCOC(=O)CCC(=O)O[C@H]1[C@H](O[C@@H]2[C@@H](C)[C@H](O[C@H]3C[C@@](C)(OC)[C@@H](O)[C@H](C)O3)[C@@H](C)C(=O)O[C@H](CC)[C@@](C)(O)[C@H](O)[C@@H](C)C(=O)[C@H](C)C[C@@]2(C)O)O[C@H](C)C[C@@H]1N(C)C
inactive: all assays above

CC(C)(C)NC[C@H](O)COc1ccccc1C1CCCC1
inactive: all assays above

COc1ccc(CCNC[C@H](O)c2ccc(O)cc2)cc1OC
inactive: all assays above

CCCCCC(O)/C=C/C=O (stereo unspecified)
inactive: all assays above

CN1CCN2c3ncccc3Cc3ccccc3C2C1 (stereo unspecified)
inactive: all assays above

CCN(CC)c1ccc(N=Nc2ccc(S(=O)(=O)N(C)C)cc2)c(S(=O)(=O)NCC[n+]2ccccc2)c1
inactive: all assays above

CCCC(CCC)C(N)=O
inactive: all assays above

CN(C)CCC=C1c2ccccc2C(C)(C)c2ccccc21
not listed: [10]
inactive: all other assays above

Cc1cc(-n2c(=O)[nH]c(=O)n(C)c2=O)ccc1Oc1ccc(S(=O)(=O)C(F)(F)F)cc1
not listed: [10]
inactive: all other assays above

CN(C)c1ccc(C(=C2C=CC(=[N+](C)C)C=C2)c2c(O)c(S(=O)(=O)[O-])cc3cc(S(=O)(=O)O)ccc23)cc1
inactive: all assays above

C[C@H]1[C@@H](OC(=O)CCC(=O)O)O[C@@H]2OC3(C)CC[C@H]4[C@H](C)CC[C@@H]1[C@@]24OO3
not listed: [10]
inactive: all other assays above

COc1ccc(C[C@@H](C)NC[C@H](O)c2ccc(O)c(NC=O)c2)cc1
inactive: all assays above

CCOC(=O)[C@H](CCc1ccccc1)N[C@@H](C)C(=O)N1CC2(C[C@H]1C(=O)O)SCCS2
inactive: all assays above

CC(=O)Nc1c(I)c(C(=O)O)c(I)c(N(C)C(C)=O)c1I
inactive: all assays above

CN1[C@@H]2CC[C@H]1CC(OC(c1ccccc1)c1ccccc1)C2 (stereo partly specified)
inactive: all assays above

CC[N+](C)(C)Cc1ccccc1Br
inactive: all assays above

CC(C)C[C@H](NC(=O)[C@@H](Cc1c[nH]c2ccccc12)NC(=O)[C@H](Cc1ccc(O)cc1)NC(=O)[C@H](CO)NC(=O)[C@H](Cc1c[nH]c2ccccc12)NC(=O)[C@H](Cc1cnc[nH]1)NC(=O)[C@@H]1CCC(=O)N1)C(=O)N[C@@H](CCCN=C(N)N)C(=O)N1CCC[C@@H]1C(=O)NCC(N)=O
inactive: all assays above
